Drawing on the supplement of paper PMC8253809, this text covers growth inhibition for 39 compounds.

Molecules are shown by their SMILES.

This assay deals with SUDIPGXIII (diffuse intrinsic pontine glioma line)
The assay can be described thus: growth inhibition (% activity, log2 RLU normalised to DMSO / staurosporine); higher = more growth inhibition. To be noted: 33 µM. The essentials:
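Cells (pHGG lines and H9-derived neural stem cells) were plated on Geltrex-coated 384-well plates and exposed to approved drugs at a single final concentration of about 33 μM, in triplicate, for 7 days at 37 °C, 5% CO2. Log2-transformed CellTiter-Glo luminescence was normalised per plate to % activity between solvent and positive control wells, and the growth-inhibition value is the median over replicates.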
As to `NC[C@H]1O[C@H](O[C@H]2[C@H](O)[C@@H](O[C@H]3O[C@H](CO)[C@@H](O)[C@H](N)[C@H]3O)[C@H](N)C[C@@H]2N)[C@H](N)C[C@@H]1O`, the growth inhibition is -17.5%.

For `CN[C@@H]1[C@H](O[C@H]2[C@H](O[C@H]3[C@H](O)[C@@H](O)[C@H](N=C(N)N)[C@@H](O)[C@@H]3N=C(N)N)O[C@@H](C)[C@]2(O)C=O)O[C@@H](CO)[C@H](O)[C@H]1O`, the growth inhibition is 0.85%.

`CN1C[C@@H]2C[C@H]1CN2c1cc2c(cc1F)c(=O)c(C(=O)O)cn2C1CC1`: the growth inhibition turned out to be 4.88%.

`O=C1C(=O)c2ccccc2C(O)=C1C1CCC(c2ccc(Cl)cc2)CC1` (centres undefined): the growth inhibition came to 1.82%.

For `CCN(CC)C(=O)/C(C#N)=C/c1cc(O)c(O)c([N+](=O)[O-])c1`, the growth inhibition was 1.29%.

Regarding `CCOC(=O)C1=C(C)NC(C)=C(C(=O)OC)C1c1cccc(Cl)c1Cl` (centres undefined), the growth inhibition was -2.05%.

With `CCCCCCCCCC(=O)N[C@@H](Cc1c[nH]c2ccccc12)C(=O)N[C@@H](CC(N)=O)C(=O)N[C@@H](CC(=O)O)C(=O)N[C@@H]1C(=O)NCC(=O)N[C@@H](CCCN)C(=O)N[C@@H](CC(=O)O)C(=O)N[C@H](C)C(=O)N[C@@H](CC(=O)O)C(=O)NCC(=O)N[C@H](CO)C(=O)N[C@@H]([C@H](C)CC(=O)O)C(=O)N[C@@H](CC(=O)c2ccccc2N)C(=O)O[C@@H]1C`, the growth inhibition is -1.13%.

`CC(=O)Oc1cc2c(s1)CCN(C(C(=O)C1CC1)c1ccccc1F)C2` (centres undefined): the growth inhibition was -1.75%.

With `Cc1[nH]c(=O)c(C#N)cc1-c1ccncc1`, the growth inhibition was -1.25%.

On to `CC[N+](CC)(CC)CCOc1cccc(OCC[N+](CC)(CC)CC)c1OCC[N+](CC)(CC)CC`, for which the growth inhibition was -2.39%.

In the case of `CN1CCN2c3ccccc3Cc3ccccc3C2C1` (centres undefined), the growth inhibition was -2.33%.

Take `Cc1cn([C@@H]2C[C@@H](O)[C@H](CO)O2)c(=O)[nH]c1=O`: the growth inhibition was -2.27%.

Regarding `Nc1ccc(C(=O)NCC(=O)O)cc1`, the growth inhibition was determined as 0.0926%.

As to `CNC(=C[N+](=O)[O-])NCCSCc1ccc(CN(C)C)o1`, the growth inhibition was -0.737%.

`COC1C(O)CC(=O)OC(C)CC=CC=CC(OC2CCC(N(C)C)C(C)O2)C(C)CC(CC=O)C1OC1OC(C)C(OC2CC(C)(O)C(O)C(C)O2)C(N(C)C)C1O` (centres undefined): the growth inhibition turned out to be 0.183%.

`Cc1c(Cl)cccc1Nc1ccccc1C(=O)O`: the growth inhibition was found to be 0.296%.

`CC(=O)OCC(=O)[C@@]12OC(C)(C)O[C@@H]1C[C@H]1[C@@H]3C[C@H](F)C4=CC(=O)C=C[C@]4(C)[C@@]3(F)[C@@H](O)C[C@@]12C`: the growth inhibition is 2.76%.

As to `O=C1N=C(O)NC1(c1ccccc1)c1ccccc1`, the growth inhibition was -17.1%.

Consider `CC[C@H](C)C(=O)O[C@H]1C[C@H](O)C=C2C=C[C@H](C)[C@H](CC[C@@H](O)C[C@@H](O)CC(=O)O)[C@H]21`, for which the growth inhibition worked out at 2.62%.

As for `C=C[C@]1(C)C[C@@H](OC(=O)CSC(C)(C)CNC(=O)[C@H](N)C(C)C)[C@]2(C)[C@H](C)CC[C@]3(CCC(=O)[C@H]32)[C@@H](C)[C@@H]1O`, the growth inhibition worked out at 46.4%.

Regarding `N=C(N)c1ccc2cc(OC(=O)c3ccc(N=C(N)N)cc3)ccc2c1`, the growth inhibition is -0.295%.

Regarding `CCC(=O)NCC[C@@H]1CCc2ccc3c(c21)CCO3`, the growth inhibition came out at 0.726%.

Regarding `OCC(O)CN1CCN(c2ccccc2)CC1` (centres undefined), the growth inhibition was -0.744%.

With `CNC(=O)c1cc(Oc2ccc(NC(=O)Nc3ccc(Cl)c(C(F)(F)F)c3)c(F)c2)ccn1`, the growth inhibition turned out to be 59.3%.

On to `CCn1cc(C(=O)O)c(=O)c2cnc(N3CCCC3)nc21`, for which the growth inhibition was -2.7%.

For `Cc1c(-c2ccc(O)cc2)n(Cc2ccc(OCCN3CCCCCC3)cc2)c2ccc(O)cc12`, the growth inhibition was 1.05%.

For the compound `Nc1nc2n[nH]nc2c(=O)[nH]1`, the growth inhibition amounted to 1.25%.

With `CCC(C)C1OC2(CCC1C)CC1CC(CC=C(C)C(OC3CC(OC)C(OC4CC(OC)C(O)C(C)O4)C(C)O3)C(C)C=CC=C3COC4C(O)C(C)=CC(C(=O)O1)C34O)O2` (centres undefined), the growth inhibition stood at 47.6%.

Consider `O=C([O-])[C@H](O)[C@@H](O)[C@H](O)[C@H](O)CO.[Na+]`, for which the growth inhibition is -0.611%.

In the case of `CC(C(=O)O)c1ccc(C(=O)c2cccs2)cc1` (centres undefined), the growth inhibition is -0.105%.

As to `COc1c2occc2cc2ccc(=O)oc12`, the growth inhibition is -0.581%.

Consider `C[C@@H]1CN(c2c(F)c(N)c3c(=O)c(C(=O)O)cn(C4CC4)c3c2F)C[C@H](C)N1`, for which the growth inhibition is -0.539%.

Turning to `Cc1cc(=O)n(-c2ccccc2)n1C`, the growth inhibition was 0.666%.

Turning to `NCCCCCC(=O)O`, the growth inhibition is -1.64%.

As for `Nc1nc2[nH]cc(CCc3ccc(C(=O)N[C@@H](CCC(=O)O)C(=O)O)cc3)c2c(=O)[nH]1`, the growth inhibition worked out at 1.32%.

In the case of `Cc1onc(-c2ccccc2)c1C(=O)N[C@@H]1C(=O)N2[C@@H]1SC(C)(C)[C@@H]2C(=O)O`, the growth inhibition is -1.71%.

Turning to `Nc1cccc2c1CN(C1CCC(=O)NC1=O)C2=O` (centres undefined), the growth inhibition is -0.527%.

For the compound `COc1ccccc1N1CCN(CC(O)COc2cccc3ccccc23)CC1` (centres undefined), the growth inhibition is -16%.

For `CC1CNc2c(cccc2S(=O)(=O)N[C@@H](CCCNC(=N)N)C(=O)N2CC[C@@H](C)C[C@@H]2C(=O)O)C1` (some centres undefined), the growth inhibition was -1.66%.
